The values below come from PubChem BioAssay (Tox21).

Results filed as inconclusive are left out. A call without a number means that no potency is given here. Activity calls are given as the source filed them. The call rests on the fitted dose curve; in most records, active means well fitted inhibition curve with a large enough effect in the repeat runs; inconclusive means weak or mixed curves; inactive means no such curve, though single readings can be large or run the other way.
Potency means the concentration at half of the fitted maximal effect.

The target in this experiment is Cytochrome P450 2D6 (Homo sapiens) (UniProt P10635). In words: Cytochrome P450 Family 2 Subfamily D Member 6 (CYP2D6) small molecule antagonists: luciferase reporter qHTS assay (AID 1671196). Further: nearly all actives have a fitted effect of over 50% in size. Particulars: P450-Glo CYP2D6 enzyme assay, luciferin luminescence, 1 h; series mostly up to 115 µM. Put shortly: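 Cell-free P450-Glo system: CYP2D6 with proluciferin substrate was pre-incubated with compound for 10 min, then reacted with NADPH regeneration for 1 h at room temperature. Luciferin product was detected after 20 min, and data were reported as relative luminescence units.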
Chain of Cytochrome P450 2D6 (Homo sapiens) (P10635 whole entry, looked up): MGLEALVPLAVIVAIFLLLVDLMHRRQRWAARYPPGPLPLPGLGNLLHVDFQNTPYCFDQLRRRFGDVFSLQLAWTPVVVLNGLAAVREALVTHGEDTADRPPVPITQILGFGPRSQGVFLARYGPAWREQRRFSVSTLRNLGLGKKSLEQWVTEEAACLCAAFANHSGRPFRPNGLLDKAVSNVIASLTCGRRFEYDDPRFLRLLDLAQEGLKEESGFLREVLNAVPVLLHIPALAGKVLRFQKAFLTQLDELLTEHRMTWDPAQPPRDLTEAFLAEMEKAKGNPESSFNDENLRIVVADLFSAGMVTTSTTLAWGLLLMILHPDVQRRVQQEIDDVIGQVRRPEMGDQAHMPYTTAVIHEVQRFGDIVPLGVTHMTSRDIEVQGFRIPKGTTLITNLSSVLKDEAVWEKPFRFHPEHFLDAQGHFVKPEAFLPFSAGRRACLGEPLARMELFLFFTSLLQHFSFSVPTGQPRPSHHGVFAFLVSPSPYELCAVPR
In the case of `[O-][Br+2]([O-])O`, the Potency result was “inactive”.

For the compound `CCOP(=S)(OCC)SCCl`, the Potency result was “inactive”.

As to `CCC(C)C(C)(COC(N)=O)COC(N)=O` (stereo not given), the Potency result is “inactive”.

With `ClC1=C(Cl)C2(Cl)C(CBr)CC1(Cl)C2(Cl)Cl` (stereo not given), the Potency entry is “inactive”.

With `CCOC1Oc2ccc(OS(C)(=O)=O)cc2C1(C)C` (stereo not given), the Potency is 35.3 µM (active).

With `CC(C)(N)Cc1ccc(Cl)cc1`, the Potency is 3.09 µM (active).

For `CCOC(=O)CC(SP(=S)(OC)OC)C(=O)OCC` (stereo not given), the Potency entry was “inactive”.

`O=C/C=C/c1ccco1`: the Potency entry is “inactive”.

On to `COc1cc(CCN)cc(OC)c1OC`, for which the Potency result is “inactive”.

In the case of `CNC(=O)NC(O)C(Cl)(Cl)Cl` (stereo not given), the Potency result was “inactive”.

Take `O=C(NC(O)C(Cl)(Cl)Cl)NC(O)C(Cl)(Cl)Cl` (stereo not given): the Potency entry is “inactive”.

Take `O=C(O)CBr`: the Potency entry was “inactive”.

On to `CC(C)[C@]12CC(=O)[C@H](C)[C@H]1C2`, for which the Potency result was “inactive”.

As for `CN(C)C(=O)Oc1cc(OC(=O)N(C)C)cc(C(O)CNC(C)(C)C)c1` (stereo not given), the Potency is 4.9 µM (active).

Regarding `C=C(C)[C@H]1CN[C@H](C(=O)O)[C@H]1CC(=O)O`, the Potency result is “inactive”.

As for `CC(C)(O)C(Cl)(Cl)Cl`, the Potency result is “inactive”.

For the compound `Cn1c(CCCC(=O)O)nc2cc(N(CCCl)CCCl)ccc21`, the Potency entry is “inactive”.

With `CCN(CCO)CCn1c(Cc2ccccc2)nc2c1c(=O)n(C)c(=O)n2C`, the Potency entry is “inactive”.

As to `CC(C)C(C)(N)C#N` (stereo not given), the Potency entry is “inactive”.

`O=P(O)(O)CN(CP(=O)(O)O)CP(=O)(O)O`: the Potency result is “inactive”.

As to `Cc1ccc(Cl)c(O)c1`, the Potency result was “inactive”.

With `C/C=C/CC#N`, the Potency entry was “inactive”.

`ClCCCCCCCl`: the Potency entry is “inactive”.

Consider `CCCCCCC(=O)CCCCCC/C=C/C[C@@H](O)[C@H](O)[C@@](N)(CO)C(=O)O`, for which the activity change, negative = inhibition was -0.222% [at 23.6 µM] (inactive).

For the compound `O=C1C2CC=CCC2C(=O)N1SC(Cl)(Cl)Cl` (stereo not given), the Potency is 78.3 µM (active).
